# Assay results taken from PubChem BioAssay (NCI).
# Compounds without any hit were thinned out: in the full panel of roughly 83,000, 20% have a hit.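 96-well plates, one dose, 48 hours. Percent growth reported; active if below 10.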 A number with no mark means an inactive call. Calls of active or inactive are those of the source.
# Columns and labels:
# Test in all cases: NCI-60 one-dose screen, 48 h (100 = growth as untreated, 0 = no growth, -100 = all killed)
# Conditions in all cases: 10 µM unless noted
# HT29 colon = tested on: HT29 colon
# SNB-75 CNS = tested on: SNB-75 CNS
# SNB-19 CNS = tested on: SNB-19 CNS
# U251 CNS = tested on: U251 CNS
# PC-3 prostate = tested on: PC-3 prostate
# SK-MEL-5 melanoma = tested on: SK-MEL-5 melanoma
# UACC-62 melanoma = tested on: UACC-62 melanoma
# LOX IMVI melanoma = tested on: LOX IMVI melanoma
# SK-MEL-28 melanoma = tested on: SK-MEL-28 melanoma
# SK-MEL-2 melanoma = tested on: SK-MEL-2 melanoma
# EKVX NSCLC = tested on: EKVX NSCLC
# SN12C renal = tested on: SN12C renal
# UO-31 renal = tested on: UO-31 renal
# TK-10 renal = tested on: TK-10 renal
# ACHN renal = tested on: ACHN renal
# CAKI-1 renal = tested on: CAKI-1 renal
# A498 renal = tested on: A498 renal
# MOLT-4 leukemia = tested on: MOLT-4 leukemia
# CCRF-CEM leukemia = tested on: CCRF-CEM leukemia
Structure (SMILES),growth (HT29 colon),growth (SNB-75 CNS),growth (SNB-19 CNS),growth (U251 CNS),growth (PC-3 prostate),growth (SK-MEL-5 melanoma),growth (UACC-62 melanoma),growth (LOX IMVI melanoma),growth (SK-MEL-28 melanoma),growth (SK-MEL-2 melanoma),growth (EKVX NSCLC),growth (SN12C renal),growth (UO-31 renal),growth (TK-10 renal),growth (ACHN renal),growth (CAKI-1 renal),growth (A498 renal),growth (MOLT-4 leukemia),growth (CCRF-CEM leukemia)
CCN1C(=O)/C(=c2\sc3n(c2=O)C2C(NN=3)N(CC)C(=S)N2CC)c2ccccc21 (stereo not drawn),111%,84.6%,97.2%,97.3%,94%,103%,97.8%,98.4%,108%,102%,96.9%,99.4%,81.2%,133%,100%,76%,91.5%,103%,
Nc1c(C(=O)Nc2cccc(C(F)(F)F)c2)sc2nc3c(cc12)C(O)CCC3 (stereo not drawn),17.7%,-6.78% (active),86.8%,16.8%,23.4%,25.7%,41.4%,47.8%,49%,30.7%,,51.5%,49.9%,54.6%,54.6%,30.1%,-2.02% (active),24.7%,14.5%
CCCCC(N)(C(=O)O)C1CCCC1 (stereo not drawn),100%,93.5%,99.9%,91%,92.2%,105%,97.4%,99.4%,94.8%,,,96.1%,90.9%,104%,96.9%,93%,82.4%,123%,97.9%
NC(=O)c1cccc(N2Cc3ccccc3OC3=C2C(=O)c2c(O)ccc(O)c2C3=O)c1,-55.8% (active),6.48% (active),1% (active),-7.38% (active),-44.5% (active),-7.12% (active),-86.1% (active),-63.5% (active),-85.6% (active),-38.7% (active),-0.27% (active),-53.5% (active),-86.7% (active),-99.7% (active),-93.7% (active),-99.4% (active),62.1%,-36.2% (active),-8.27% (active)
CC1=CNNc2c3ncnc-3ncn21,104%,101%,99.1%,102%,99.9%,99.7%,,106%,105%,,,105%,90.6%,105%,99.8%,102%,95.7%,91.9%,96.1%
O=S(=O)(c1ccccc1)n1ccc(-c2ccc3c(c2)CCO3)n1,92.8%,76.2%,83.4%,73.6%,84.2%,70.2%,73.1%,85.2%,86.2%,86.5%,,67.9%,51%,76.2%,78.4%,75.3%,71.2%,85.6%,76.7%
CC/C=C\C/C=C\C[C@H](O)C/C=C1/C(=O)C=C[C@H]1C/C=C\CCC(=O)OC,2.84% [8.25 µM] (active),75.2% [8.25 µM],62.4% [8.25 µM],15% [8.25 µM],20.1% [8.25 µM],24.5% [8.25 µM],4.47% [8.25 µM] (active),-71.8% [8.25 µM] (active),22.5% [8.25 µM],65.6% [8.25 µM],39% [8.25 µM],1.16% [8.25 µM] (active),48.1% [8.25 µM],58.7% [8.25 µM],,55.3% [8.25 µM],107% [8.25 µM],32.7% [8.25 µM],-1.3% [8.25 µM] (active)
CCOP(=O)(CCN1CCN(CCCCCOc2cc3c(cc2OC)C(=O)N2CCC[C@H]2C=N3)CC1)OCC,80.4%,65.5%,91.5%,30.1%,76.2%,83.9%,94.6%,22%,120%,33.6%,98.2%,79%,28.3%,148%,99.9%,57.3%,89.2%,19.9%,11%
CN=S(=O)(NC(=O)c1ccc(Cl)cc1Cl)c1ccc(Br)s1 (stereo not drawn),112%,73.4%,103%,89.3%,79.2%,95.3%,99.9%,105%,102%,108%,,105%,89.4%,106%,,,67.8%,93.3%,96.8%
Clc1ccc2c(c1)NC1(CCSc3ccccc31)n1nccc1-2 (stereo not drawn),90.9%,95.5%,102%,88.6%,81%,99.4%,94.7%,92.3%,98.4%,98.7%,,104%,,96.7%,100%,96.3%,,90.9%,95.7%
COc1ccc2c(c1)NC(=O)CN2c1nc(C)nc2ccccc12,3.4% (active),41.8%,34.4%,16.2%,15.1%,-34.8% (active),35.7%,22%,59%,23.5%,30.1%,24.7%,26.8%,14.8%,26.9%,29.3%,-4.89% (active),23.7%,37.2%
CCOC(=O)/C=C\C(=O)NC(N)=O,104%,99.3%,106%,94%,83.5%,105%,99.3%,91.8%,118%,101%,98.8%,103%,90.8%,97.8%,112%,,107%,86.5%,93.9%
O=C(Nc1ccc(Cl)cc1)c1cc(-c2ccc(F)cc2)c2sc(=O)[nH]c2n1,16.9%,-5.08% (active),,9.42% (active),10.3%,-86.1% (active),,8.5% (active),25.4%,14.3%,,11.9%,4.68% (active),20.8%,2.34% (active),-12.7% (active),,13.9%,16.8%
C#CCN1C(=O)/C(=c2\sc3n(c2=O)NC2C(N=3)N(CC)C(=O)N2CC)c2ccccc21 (stereo not drawn),26.2%,14.2%,89.1%,94.4%,47.5%,53%,54.1%,60.3%,57.3%,91.3%,69.7%,71%,,96.5%,54.4%,30.1%,36.8%,68.5%,
CCCCCCCCCCCCCCCCC(Br)C(=O)O (stereo not drawn),108%,86.5%,105%,102%,103%,103%,105%,106%,100%,94.4%,,102%,87.9%,116%,96.6%,,94.7%,97.5%,
CC(=O)/C=C/c1cc2cc(Cl)ccc2[nH]c1=O,76.8%,102%,68.8%,62.1%,77.5%,96.5%,80.8%,69.1%,99.9%,87.9%,89.3%,77%,77.5%,95.5%,92%,87%,90.2%,87.1%,69%
COc1ccc(/C=C/C(=O)c2ccc(NC(=O)CN3CCN(c4cc5c(cc4F)c(=O)c(C(=O)O)cn5C4CC4)CC3)cc2)cc1,114%,89.2%,94.7%,98.6%,92.4%,94%,93.2%,76.9%,106%,117%,,95.9%,90.5%,106%,114%,93%,112%,101%,102%
CCCCCCCN(CCCCCCC)C(=N)c1ccc(OC)c2ccccc12,-78.8% (active),-98.2% (active),-80.7% (active),-90.5% (active),-92.3% (active),-93.2% (active),-76.5% (active),-98.7% (active),-82.9% (active),-82.5% (active),-21.7% (active),-75.4% (active),-86.6% (active),-89.4% (active),-91.9% (active),,-52.9% (active),-50.4% (active),-43.5% (active)
COc1ncc(-c2ccc3ncnc(Nc4cccc(Cl)c4)c3c2)cc1N(S(C)(=O)=O)S(C)(=O)=O,53%,41.1%,72.8%,82.1%,52.1%,73.6%,58.1%,63.7%,72.8%,77.4%,30%,64.5%,25.9%,5.88% (active),,26.8%,49.6%,69.9%,86.8%
